# Publication PMC4336329 (PLoS ONE, 2015)
# In all, about 310,000 compounds went through this assay and about 14,000 (4.5%) showed an effect of 50% or more. The effect is printed as a negative number. The list comes from a sample in which strong results are over-represented; it also holds similar structures and randomly drawn compounds.
# Biological target: human ether-à-go-go-related gene (hERG) potassium channel (human, UniProt Q12809)
# Assay: primary screen, population patch clamp on CHO cells stably expressing hERG; higher = less effect of the substance
# 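Note: peak tail current of the secondary pulse compared with the same well before compound.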
# human ether-à-go-go-related gene (hERG) potassium channel, sequence (Q12809 whole entry, looked up): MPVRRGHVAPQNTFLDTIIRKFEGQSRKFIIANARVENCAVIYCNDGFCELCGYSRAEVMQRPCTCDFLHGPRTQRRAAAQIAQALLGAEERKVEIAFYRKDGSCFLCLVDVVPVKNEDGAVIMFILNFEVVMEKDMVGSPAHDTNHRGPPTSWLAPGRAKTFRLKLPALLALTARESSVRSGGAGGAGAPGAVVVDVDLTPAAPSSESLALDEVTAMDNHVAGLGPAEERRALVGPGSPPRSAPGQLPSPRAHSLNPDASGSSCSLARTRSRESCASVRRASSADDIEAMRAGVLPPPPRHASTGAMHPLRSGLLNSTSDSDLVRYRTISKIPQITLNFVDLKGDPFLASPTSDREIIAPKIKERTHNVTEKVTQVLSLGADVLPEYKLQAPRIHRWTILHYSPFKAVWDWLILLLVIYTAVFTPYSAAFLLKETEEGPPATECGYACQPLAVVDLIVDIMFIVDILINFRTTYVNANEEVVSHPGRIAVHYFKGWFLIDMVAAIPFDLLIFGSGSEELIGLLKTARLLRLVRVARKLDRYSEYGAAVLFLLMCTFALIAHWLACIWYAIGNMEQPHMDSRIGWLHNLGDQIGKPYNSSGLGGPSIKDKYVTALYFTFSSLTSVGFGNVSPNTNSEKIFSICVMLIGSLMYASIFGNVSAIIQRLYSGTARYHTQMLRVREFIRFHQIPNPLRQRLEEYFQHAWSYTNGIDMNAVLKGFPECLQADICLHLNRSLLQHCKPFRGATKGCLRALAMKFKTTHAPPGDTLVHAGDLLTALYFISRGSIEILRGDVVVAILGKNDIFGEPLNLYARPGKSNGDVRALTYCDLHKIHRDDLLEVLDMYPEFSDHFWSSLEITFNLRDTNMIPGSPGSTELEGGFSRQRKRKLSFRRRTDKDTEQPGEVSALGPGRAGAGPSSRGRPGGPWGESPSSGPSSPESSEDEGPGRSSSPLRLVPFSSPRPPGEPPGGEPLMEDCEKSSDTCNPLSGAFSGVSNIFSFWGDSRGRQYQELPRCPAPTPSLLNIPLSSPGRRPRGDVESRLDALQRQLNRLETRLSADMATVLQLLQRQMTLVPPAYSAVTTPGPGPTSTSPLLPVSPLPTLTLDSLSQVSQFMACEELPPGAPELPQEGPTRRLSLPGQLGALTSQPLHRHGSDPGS
row,SMILES,"hERG current change (%, negative = inhibition) at 10uM"
1,Cc1ccc(OCc2cc(C(=O)N3CCN(c4ccccc4)CC3)no2)cc1C,-0.317%
2,COc1ccccc1OCc1cc(C(=O)N2CCCC(OCc3cccnc3)C2)no1 (centres unmarked),-22%
3,COc1ccc(-c2csc(NC(=O)c3c(OC)cccc3OC)n2)cc1,7.77%
4,CN(C)c1ccc(Nc2ncnc3ccc(Br)cc23)cc1,20.4%
5,O=C(CN1CCC(n2nnc3ccccc32)CC1)Nc1ccc2c(c1)CCC2,-39.3%
6,Cc1cc(C)c(/C=C(\C#N)S(=O)(=O)c2ccccc2)[nH]1,11%
7,O=c1[nH]c(/C=C/c2ccccc2)c([N+](=O)[O-])c(=O)[nH]1,5.45%
8,Cc1ccc(-n2c(SCC(=O)NCC3CCCO3)nnc2-c2ccoc2C)cc1 (centres unmarked),-55.6%
9,O=C(Nc1ccc(N2CCCC2)cc1)c1ccc2ccccc2c1,0.743%
10,O=C1NC(=O)N(c2ccccc2)C(=O)/C1=C\c1ccc2c3c(cccc13)CC2,-20.4%
11,Cc1ccc(OCCCN2CCOCC2)c([N+](=O)[O-])c1.O=C(O)C(=O)O,-12%
12,O=C(NNc1cc(Cl)cc(Cl)c1)C1CCC1,21.9%
13,COCCNC(=O)CN(C(=O)CCC(=O)Nc1ccccn1)c1ccc(F)c(Cl)c1,4.59%
14,COc1ccc([N+](=O)[O-])cc1N(CC(=O)O)S(C)(=O)=O,13.7%
15,Cc1nn(C)c(C(=O)N2CCc3ccccc32)c1Cl,2.37%
16,N=C1SCC(=O)N1c1ccc(Cl)cc1,8.91%
17,Cc1ccccc1-c1cnn(-c2cccc([N+](=O)[O-])c2)c1N,-56.7%
18,CCn1c(SCC(=O)Nc2ccc(F)cc2)nnc1-c1cnccn1,-56.8%
19,CCCNC(=O)C(Cc1ccc(C(F)(F)F)cc1)NC(=O)c1ccc2ccccc2n1 (centres unmarked),14%
20,Cc1ccccc1OCC(=O)OCC(=O)NCc1cccs1,1.72%
21,COc1cc(CNC2CCCc3ccccc32)cc(OC)c1OC.O=C(O)C(=O)O (centres unmarked),-13.9%
22,Cc1noc(C)c1COc1cccc(C(=O)Nc2ccc3c(c2)OCO3)c1,9.81%
23,CCCC(=O)c1ccc(N2CCCC2)c(F)c1,6.96%

row,SMILES,"hERG current change (%, negative = inhibition) at 10uM"
1,O=C(CSc1ccc(-c2cccnc2)nn1)N1CCCCCC1,23.2%
2,COc1ccc(OC)c(CN2CCC(CNC(=O)Nc3cccc(Cl)c3)CC2)c1,-60.8%
3,C=CCc1c(C)nc(-c2ccccc2)nc1N/N=C(\C)c1ccc(N)cc1,-0.357%
4,COc1cccc(N2C(=O)[C@H]3C(C(=O)c4cnccn4)=NN[C@H]3C2=O)c1,13.2%
5,Cl.O=C(O)c1ccc2nc(CO)[nH]c2c1,11.2%
6,COC(=O)c1nc2nc(C)cc(=O)n2[nH]1,20.2%
7,O=C(Nc1ccc(N2CCCCC2)cc1)c1cccnc1Cl,13.4%
8,CCC(=O)N1CCN(c2ccnc3cc(Cl)ccc23)CC1,-63.6%
9,Cc1ccc(C(=O)Nc2nnc(S(=O)(=O)N3CCN(c4ccc(F)cc4)CC3)s2)cc1,2.59%
10,Cc1ccc(NC(=O)COC(=O)C2CC2(Cl)Cl)cc1C (centres unmarked),-4.06%
11,COc1ccc(CNC(=O)C(c2ccncc2)N(C(=O)Cc2cccs2)c2ccc(C)cc2)cc1 (centres unmarked),-15.7%
12,Cc1oc2c(C)c3oc(=O)c(CCC(=O)NCCCN4CCOCC4)c(C)c3cc2c1C,-6.99%
13,Cc1ccc2c(c1)c1c(n2CC(O)CNC2CCCCC2)CCCC1.Cl (centres unmarked),-37.4%
14,Cc1ccc(S(=O)(=O)NCCC(=O)OCC(=O)Nc2ccccc2Cl)cc1,-10.5%
15,CC(C)Cn1c(N)c(C(=O)COC(=O)COc2cccc(C(F)(F)F)c2)c(=O)n(C)c1=O,-50.9%
16,Fc1ccc(N=c2ssnc2Cl)c(F)c1,22.1%
17,Cc1cc(OCCN2CCOCC2)ccc1[N+](=O)[O-].O=C(O)C(=O)O,5.11%
18,CC1=CC(C/C(C)=C/COc2ccc3ccc(=O)oc3c2)OC1=O (centres unmarked),2.36%
19,Cc1ccccc1NC(=O)CN1CCC(NC(=O)Nc2ccccc2)CC1,-35.9%
20,Cc1nn(C)c(C(=O)N/N=C/c2ccncc2)c1Cl,7.35%
21,Cc1ccc(C(NC(=O)c2cccc(S(=O)(=O)N3CCN(C)CC3)c2)c2ccccc2)cc1 (centres unmarked),-61.8%
22,COc1ccc(C(=O)NCC(=O)OCc2ccc(Cl)cc2Cl)cc1OC,-6.66%
23,CCOc1ccccc1N1CCN(Cc2ccc(OC)c(OC)c2)CC1,-69.2%

row,SMILES,"hERG current change (%, negative = inhibition) at 10uM"
1,Cc1ccc(C)c(Cn2c3ccccc3c3cnn(CC(=O)NCCCN4CCCCC4)c(=O)c32)c1,-71.9%
2,Cc1ccccc1OC(C)C(=O)NC1CCCC1 (centres unmarked),-2.63%
3,CCN1CCN(CCOc2ccc(Br)cc2C)CC1.O=C(O)C(=O)O,-46.6%
4,CN(Cc1ccccc1)C(=O)c1ccc(NC(=O)C2=CSCCO2)cc1,-0.926%
5,CCOC(=O)C1CCN(C(=O)c2ccc(SC)cc2OC)CC1,-19.8%
6,CCn1c(N2CCN(C(=S)NC)CC2)nc2ccccc21,-30.2%
7,CN1C2CCC1CC(OC(=O)c1c[nH]c3ccccc13)C2 (centres unmarked),-59.1%
8,COc1ccc2nc(N(CCN(C)C)C(=O)c3ccc4c(c3)OCCO4)sc2c1.Cl,-35.3%
9,O=C(/C=C\c1ccccc1)NCC(=O)N/N=C/c1ccc(O)cc1O,9.48%
10,CC(NC(=O)/C=C/c1ccccc1[N+](=O)[O-])C1CC2CCC1C2 (centres unmarked),8.42%
11,O=C(NCCO)N1c2ccccc2Sc2ccccc21,5.99%
12,CCN1C(=O)Nc2cccc3cccc1c23,1.65%
13,COCCNc1nc(SC)nc2sc3c(c12)CCN(C)C3,-71.2%
14,COC(=O)c1c(C(=O)OC)c(-c2ccc(OC)cc2)n2c1CS(=O)C2 (centres unmarked),10.1%
15,Cc1c(Cl)c([N+](=O)[O-])nn1CCCC(=O)Nc1cccc(Cl)c1,-51.7%
16,COc1cccc(CCC(=O)N2CCC(n3nccc3NC(=O)C3CCOC3)CC2)c1 (centres unmarked),14.9%
17,Cc1cccc(N2CCN(CC(=O)Nc3ccccc3[N+](=O)[O-])CC2)c1C,-0.256%
18,O=C(COc1ccccc1)N1CCN(C2CC3CCC2C3)CC1 (centres unmarked),7.39%
19,O=C(O)C(=O)O.O=C(c1cccs1)N1CCN(CCCc2ccccc2)CC1,-64.5%
20,CCOC(=O)C1CCN(C(=O)CNC(=O)c2nn(-c3ccc(OC)c(OC)c3)c(=O)c3ccccc23)CC1,-2.02%
21,COc1cc(OC)cc(C(=O)N2CCCC(c3nc(-c4ccc(C)o4)no3)C2)c1 (centres unmarked),-9.35%
22,CCN(CC)CCN1C(=O)c2ccccc2NC1c1ccc(N(C)C)cc1 (centres unmarked),-46.6%
23,N=c1c2c(ncn1Cc1ccco1)Oc1cc(O)ccc1C2c1ccccc1 (centres unmarked),-74.1%

row,SMILES,"hERG current change (%, negative = inhibition) at 10uM"
1,Cc1ccc(C)c(NC(=O)CSc2nnc(CCNC(=O)OC(C)(C)C)o2)c1,-12.3%
2,CN(C)CCn1c(=S)[nH]c2ccc(Cl)cc2c1=O,-21.7%
3,CC(=O)NC1CC2CCCC(C1)N2S(=O)(=O)c1ccccc1 (centres unmarked),16.3%
4,Cc1ccc(SCC(=O)c2cc(C)c(O)c(C)c2)cc1,-3.19%
5,C=CCN(C(=O)CCC(=O)Nc1cc(C)on1)C(C(=O)NC1CCCC1)c1ccc(Cl)cc1 (centres unmarked),-56.3%
6,CC(C)CNc1c2c(nc3ccccc13)CCC2.Cl,-69.2%
7,COc1ccc(NC(C)=O)cc1NC(C)C(=O)Nc1cc(C(F)(F)F)ccc1N1CCOCC1 (centres unmarked),-60.1%
8,Cc1cccc(OCCNc2cc(N3CCOCC3)ccc2[N+](=O)[O-])c1,-12.8%
9,Cn1nc(-c2ccccc2)c(-c2nc(-c3ccc(Cl)cc3)no2)c1Cl,6.65%
10,CCC(=O)n1nc(-c2ccco2)nc1N,10.8%
11,CN(CC(=O)Nc1ccc(F)cc1)C(=O)COC(=O)C1=COCCO1,-20%
12,CC(C)NC(=O)CN1C(=O)CSc2ccc(S(=O)(=O)N3CCCC3)cc21,15.6%
13,COc1ccc(C(=O)c2sc(Nc3ccccc3)nc2N)cc1,18.1%
14,O=C(CSc1nnc(-c2ccco2)n1Cc1ccccc1)NC(=O)NCc1ccccc1,-13.3%
15,CCCc1cc(N2CCCC2)n2nc(C)c(-c3ccccc3)c2n1,8.36%
16,Cc1ccc(C(=O)Nc2ccc3cn[nH]c3c2)cc1S(=O)(=O)N1CCOCC1,-8.78%
17,CCc1cc(S(=O)(=O)N2CCN(C(=O)c3ccco3)CC2)ccc1OC,1.76%
18,CCCN(CCC)C(=O)CCSCCC(=O)N(CCC)CCC,14.5%
19,CC(C)Oc1ccc(C(=O)NC2CCN(Cc3ccccc3)CC2)cc1,-60.8%
20,COc1cccc(/C=C2/Oc3ccccc3N(CC(=O)NCC3CCCO3)C2=O)c1 (centres unmarked),14%
